Data from PubChem BioAssay AID504773 (Broad Institute, 2011).
Results with a measured potency or affinity are listed apart. Activity calls are given as the source filed them.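 How the source made its calls: active means polarization signal falls with dose and the fitted half-maximal concentration is at or below ten times the sample's top valid dose; inconclusive means flat curve at 30 to 70% inhibition, or poor fit; inactive means signal rises, flat within 30%, or potency beyond limit.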

These molecules were tested against Golgi-associated PDZ and coiled-coil motif-containing protein (Homo sapiens) (UniProt Q9HD26) (assay: CAL PDZ peptide-binding inhibitors, dose response, biochemical, fluorescence polarization, Cerulean-tagged CAL PDZ, cherry-picks (AID 504773;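 further: 0% = DMSO neutral wells and -100% = excess unlabeled competitor peptide wells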)). Settings: 1 h; series mostly up to 50 µM; activity change, negative = inhibition: at the top concentration.

Activity change, negative = inhibition, inactive:
CCc1nc2ccccc2c(C(=O)Oc2cccc3cccnc23)c1C 9.12%
CN(CC1CCCO1)S(=O)(=O)c1ccc(C(=O)Nc2ccc([N+](=O)[O-])cc2)cc1 (configuration not stated) 22.9%
CC(C)c1ccc(CNC(=O)C(=O)NCCCn2ccnc2)cc1 -10.6%
COCC(=O)Nc1ccc2nc3n(c(=O)c2c1)CCCCC3 -29.6%
CCCc1cc2c(cc1NC(=O)c1ccco1)OCO2 -11.7%
O=C(C=Cc1ccccc1)c1cc(Br)ccc1O -15.3%
O=C(O)c1ccc(S(=O)(=O)c2ccc3c(c2)C(=O)N(c2ccccc2[N+](=O)[O-])C3=O)cc1 -12.8%
COc1ccc(C(=O)N2CCCc3ccccc32)cc1Br 13%
COC(=O)c1ccccc1NC(=O)n1cc(C)cn1 9.59%
Cc1ccc(C(C)NC(=O)Cc2cccs2)c(C)c1 (configuration not stated) 2.57%
COc1ccc(CN2CN(C3CCCC3)CSC2=S)cc1 13.8%
CCOc1ccc(C2=Nn3c(nnc3-c3ccco3)SC2)cc1 1%
O=C(c1cc2cc([N+](=O)[O-])ccc2oc1=O)N1CCN(C2CCCCC2)CC1 24.9%
O=C(NCCN1C(=O)S/C(=C\c2ccc(Cl)c(Cl)c2)C1=O)C1COc2ccccc2O1 (configuration not stated) -15.7%
C=CCOc1ccc2ccccc2c1CNn1cn[nH]c1=S 33%
Cc1cc(C(=O)CN2CCCC2)c(C)n1-c1ccc(Cl)cc1 -32%
O=C(CCN1C(=O)c2ccccc2C1=O)CN1CCOCC1 -18.3%
Cc1cc(C)c(S(=O)(=O)NCc2ccc3c(c2)OCO3)c(C)c1 -39.8%
CCNS(=O)(=O)c1ccc(CCC(=O)N2CCCC2)cc1 5.15%
CC(=Nc1ccccc1O)c1sc2ccccc2c1O -12.3%
C/C(=C/c1ccccc1)C(=O)N1CCN(c2ccccc2)CC1 10.4%
O=C(NCc1cccnc1)c1ccc(Cn2c(=S)[nH]c3ccc(Br)cc3c2=O)cc1 2.36%
CC(O)CNCCCOc1cccc(Oc2ccccc2)c1 (configuration not stated) 40.7%
Cc1ccccc1CN(C)C(C)C(=O)Nc1ccccc1F (configuration not stated) 11.9%
C=CCNC(=O)CC1Nc2c3ccccc3nc(=S)n2C1=O (configuration not stated) 12.5%
COc1cccc(N2CCN(C(=O)c3ccc(-c4ccccc4)cc3)CC2)c1 -7.08%
O=C(COc1ccc(Cl)cc1Cl)Nc1nnc(C2=COCCO2)o1 0.72%
COc1ccc2ccccc2c1CN(C)Cc1ccccc1 -18.8%
Cc1ccc(CN(Cc2cccnc2)C(=S)Nc2cccc(Cl)c2C)cc1 3.3%
CCOc1ccccc1CN1CCC(n2nccc2NC(=O)C2CCCC2)CC1 6.47%
C[C@H](NC(=O)c1ccccc1Cl)C(=O)NCc1cccs1 -55.6%
Nc1nc2ccccc2cc1S(=O)(=O)c1ccccc1 14.9%
Cc1cccc(C(=O)Nc2nnc(COc3ccccc3)s2)c1 -27.5%
CC1Cc2ccccc2N1C(=O)CNc1ccccc1N1CCCCC1 (configuration not stated) 11.6%
O=[N+]([O-])c1ccccc1S(=O)(=O)NC1CCCCCCC1 9.08%
CCNC(=S)N1CCc2cc(OC)c(OC)cc2C1COc1ccc(OC)cc1 (configuration not stated) 19.7%
Cc1ccc2nc(NCc3ccc(F)cc3)c3nncn3c2c1 4.85%
